Hit rate of the full screen: of about 52,000 compounds, about 1,700 (3.3%) were called active. For the sample, actives were picked, then their nearest neighbours and some compounds at random. Unmarked numbers belong to inactive results. No stated cut-off is given here; in the data, active means survival mostly below about 52% (no sharp cut-off); inactive means mostly above about 56%.
Test system: Wild type
Experiment: S. aureus survival, RN4220 and DeltatarO strains – OD600, teichoic acid synthesis inhibitors, primary screen (AID 463173)
Details: S. aureus RN4220 wild type/DeltatarO growth, OD600, 18 h, stronger effect = lower value, screened at 18.75 µg/mL (by protocol)

Compound | survival
Cc1cc(C)cc(NC(=O)C2CCN(S(=O)(=O)c3cn(C)cn3)CC2)c1 | 73%
CCn1c(=O)cc(OCC(=O)N(C)c2ccc(OC)cc2)c2ccccc21 | 78%
COc1ccc(C(=O)c2oc3ccccc3c2NC(=O)c2cc(=O)c3ccc(C)cc3o2)cc1Cl | 87%
Cc1ccc(S(=O)(=O)c2nc(-c3ccccc3Cl)oc2N2CCCCCC2)cc1 | 20%
CCc1ccccc1Nc1nn2c(=O)c3ccc(C(=O)NCc4ccc(C)cc4)cc3nc2s1 | 92%
Cc1ccc(-n2ncc3c(N4CCN(c5ccccc5)CC4)ncnc32)cc1C | 69%
Cc1ccc(CCNC(=O)C2COc3ccccc3C2)cc1 (stereo not drawn) | 88%
CC(C)(C)OC(=O)N1CCC(c2c(C(=O)NCc3ccccc3)cnn2-c2ccc(F)cc2)CC1 | 133%
CC(C)(C)CC(=O)NCC(c1ccc2c(c1)OCO2)N1CCOCC1 (stereo not drawn) | 73%
Cc1ccc2c(c1)C(C)(c1ccccc1)CC(C)(C)N2C(=O)c1ccc(F)cc1 (stereo not drawn) | -2% (active)
Cc1cc(C)c2c(NC(=O)c3ccccc3Cl)c(C(=O)Nc3ccc(C)c(C)c3)sc2n1 | 64%
CN(CC(=O)Nc1cccc(C#N)c1)S(=O)(=O)c1cc2c(cc1Cl)NC(=O)CO2 | 129%
Cc1oc2ncn(C)c(=O)c2c1C(=O)N1CCN(c2cccc(C(F)(F)F)c2)CC1 | 82%
CCn1cc(C(=O)Nc2ccccc2)c(=O)c2ccc(C)nc21 | 111%
CCCN(C(=O)c1cc2c(Cl)nc3ccccc3c2s1)c1cccc(C)c1 | 1% (active)
CCOC(=O)c1c(NC(=O)c2ccc(C)cc2)sc2c1CCCCC2 | -1% (active)
CCOC(=O)n1c(SCC)nc2ccccc21 | 104%
Cn1nnc2c(NCc3ccc(Cl)cc3)ncnc21 | 88%
Cc1cn(C)c(CC(=O)N2CCN(c3ccccc3F)CC2)c1C(=O)O | 69%
Oc1cccc2c1NCCC2 | 113%
CCCN(CCC)CC(O)Cn1cc(/C=C/C(=O)c2ccc(C)cc2)c2ccccc21 (stereo not drawn) | -1% (active)
CCOc1ccccc1NC(=O)N(Cc1ccc(C)o1)C1CCN(C(C)=O)CC1 | 75%
CC(=O)Nc1ccc(NC(=O)c2c(C)nn(-c3ccccc3)c2-n2cccc2)cc1 | 80%
CCN1CCN(C(c2ccccc2)c2c(O)cc(C)n(CCOC)c2=O)CC1 (stereo not drawn) | 91%
COc1ccc(CNC(=O)Cn2c(=O)oc3cc(S(=O)(=O)N4CCCC4)ccc32)cc1 | 91%
COc1ccc2[nH]c(=O)c(CN(CCCN3CCOCC3)C(=O)Nc3ccccc3)cc2c1 | 102%
COc1cc(Cl)c(C)cc1Nc1nc2ccccc2n2cnnc12 | 127%
COc1cc(CNc2ccc3[nH]c(=O)[nH]c3c2)cc(Br)c1OCc1ccc(F)cc1 | 117%
